From PMC4336329 (PLoS ONE, 2015) come the findings set out here.

Each structure is given as a SMILES string. The whole screen tested about 310,000 compounds, of which about 14,000 (4.5%) showed an effect of 50% or more. The effect is printed as a negative number. The full list was thinned out, with strong results kept by preference.
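Also: peak tail current of the secondary pulse compared with the same well before compound.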

For the test, the target named is human ether-à-go-go-related gene (hERG) potassium channel (human, UniProt Q12809). The experiment in a line: primary screen, population patch clamp on CHO cells stably expressing hERG; higher = less effect of the substance.
Sequence of human ether-à-go-go-related gene (hERG) potassium channel (Q12809 whole entry, looked up): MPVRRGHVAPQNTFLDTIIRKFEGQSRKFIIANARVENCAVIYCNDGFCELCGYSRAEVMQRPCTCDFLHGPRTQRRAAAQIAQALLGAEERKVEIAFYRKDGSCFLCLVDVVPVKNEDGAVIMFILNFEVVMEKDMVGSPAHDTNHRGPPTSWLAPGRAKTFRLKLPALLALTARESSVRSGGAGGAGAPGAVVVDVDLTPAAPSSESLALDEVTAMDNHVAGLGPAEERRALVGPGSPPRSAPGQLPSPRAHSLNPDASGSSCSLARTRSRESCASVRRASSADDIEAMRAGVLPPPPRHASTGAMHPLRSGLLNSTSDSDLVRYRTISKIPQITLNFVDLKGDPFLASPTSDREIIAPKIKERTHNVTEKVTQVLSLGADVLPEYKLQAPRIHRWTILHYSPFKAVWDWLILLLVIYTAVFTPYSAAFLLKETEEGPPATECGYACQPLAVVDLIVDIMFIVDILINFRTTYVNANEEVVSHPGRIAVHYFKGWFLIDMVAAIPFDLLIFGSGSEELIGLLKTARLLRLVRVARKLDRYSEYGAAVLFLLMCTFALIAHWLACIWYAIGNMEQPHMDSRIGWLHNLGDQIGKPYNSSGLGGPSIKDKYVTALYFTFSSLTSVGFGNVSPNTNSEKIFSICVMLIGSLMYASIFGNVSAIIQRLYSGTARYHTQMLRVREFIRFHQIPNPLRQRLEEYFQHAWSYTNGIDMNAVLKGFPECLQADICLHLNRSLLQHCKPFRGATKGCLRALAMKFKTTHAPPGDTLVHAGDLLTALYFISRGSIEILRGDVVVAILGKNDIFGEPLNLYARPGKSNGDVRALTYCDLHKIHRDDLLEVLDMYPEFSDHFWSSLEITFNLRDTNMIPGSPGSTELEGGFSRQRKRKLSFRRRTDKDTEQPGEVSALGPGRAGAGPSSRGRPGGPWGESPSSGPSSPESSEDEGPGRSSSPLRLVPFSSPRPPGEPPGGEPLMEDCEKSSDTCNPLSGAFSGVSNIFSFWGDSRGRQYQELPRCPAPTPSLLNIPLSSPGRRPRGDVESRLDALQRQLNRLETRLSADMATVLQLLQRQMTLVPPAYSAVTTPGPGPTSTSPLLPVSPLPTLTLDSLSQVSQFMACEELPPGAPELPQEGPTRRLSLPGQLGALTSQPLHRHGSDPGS
On to `COc1ccc(-c2noc(N3CCC(C(=O)Nc4ccccc4Cl)CC3)n2)cc1`, for which the “hERG current change (%, negative = inhibition) at 10uM” value is listed as 10.8%.
The same measure for `Cc1ccc(C)c(C(=O)COC(=O)c2cc(Cl)nc3ccccc23)c1`: 26.4%.
The same measure for `CCOc1ccc(S(=O)(=O)N2CCCCCC2)cc1`: -8.37%; for `COc1ccc(C(CNC(=O)c2cccc(NC(=O)c3cccs3)c2)N2CCCC2)cc1` (stereo not shown): -58.8%; for `CCCC(=O)N1CCC(Cc2ccccc2)CC1`: 9.83%.
For `Cc1cccc(N2C(=O)CN(Cc3sccc3C)C2=S)c1`, the “hERG current change (%, negative = inhibition) at 10uM” value was -7.83%.
As for `CCOC(=O)c1c(S(=O)(=O)NCCc2ccco2)c(C)n(C)c1C`, the “hERG current change (%, negative = inhibition) at 10uM” value is listed as -1.25%.
For `COc1cc(OC)c(C2Nc3cccc4cccc(c34)N2)c(OC)c1`, the “hERG current change (%, negative = inhibition) at 10uM” value is 6.67%.
On to `Cc1ccc(-n2nc3c(c2NC(=O)c2ccc4c(c2)OCO4)CS(=O)C3)cc1` (stereo not shown), for which the “hERG current change (%, negative = inhibition) at 10uM” value is reported as 7.09%.
Turning to `Cc1ccc(C(=O)NCc2cccnc2)cc1S(=O)(=O)N1CCCCCC1`, the “hERG current change (%, negative = inhibition) at 10uM” value is -65.7%.
As to `Cc1cc(O)c(C(C)C)cc1NC(=O)c1cccc(Cl)c1`, the “hERG current change (%, negative = inhibition) at 10uM” value was -13.4%.
For the compound `CCOC(=O)C1=C(COC(=O)c2ncc(Cl)c(Cl)c2Cl)NC(=O)NC1C` (stereo not shown), the “hERG current change (%, negative = inhibition) at 10uM” value is reported as -60.6%.
The same measure for `Cc1cc(C)nc(Oc2ccc(Br)cc2Br)n1`: 19.1%; for `C#C[C@]1(O)CCC2C3CCC4=Cc5oncc5CC4(C)C3CCC21C` (stereo partly shown): -3.2%; for `CCCSc1nc(N)c(C#N)c(-c2ccc(C)cc2)c1C#N`: 15.7%.
Under `CNC(=S)NC1CC2CCCC(C1)N2Cc1ccc(C)cc1` (stereo not shown) stands -38.9%.
Under `CC(C)(C)NC(=O)COc1ccc(CNc2ccc3[nH]c(=O)[nH]c3c2)cc1` stands -1.87%; under `COc1cc(/C=C/c2ccc3cccc(OC)c3n2)c(O)c([N+](=O)[O-])c1`, 9.97%; under `Cc1cccc(C)c1NC(=S)N(CCc1ccncc1)C(C)C`, -1.45%.
As to `CCOc1cccc(C2C(C(=O)c3ccc(C)o3)=C(O)C(=O)N2c2nccs2)c1` (stereo not shown), the “hERG current change (%, negative = inhibition) at 10uM” value is 0.752%.
The same measure for `NC(=O)COC(=O)c1c2c(nc3ccccc13)CCCCC2`: -23.2%; for `Cc1ccc(-c2nnc(SCC(=O)N3CCCC3)o2)cc1C`: -0.309%.
The same measure for `COc1ccc(N2CCN(C(=O)CCc3nnc4ccc(N5CCC(C)CC5)nn34)CC2)cc1`: -66.1%; for `CC(=O)Oc1ccc(/C(C)=N/N2CCN(Cc3ccc(C)cc3)CC2)cc1`: -73.2%; for `CCCc1nc(SCc2ccccc2Cl)n[nH]1`: 10.7%.
As to `COc1cccc(N2CCN(C(=S)Nc3ccc(F)cc3)CC2)c1`, the “hERG current change (%, negative = inhibition) at 10uM” value was 16.1%.
The same measure for `CCOc1ccc2nc(SCC(=O)Nc3ccc4[nH]c(=O)[nH]c4c3)[nH]c2c1`: 27%.
As for `Cc1noc(C(=O)N2CCN(c3ccccc3)CC2)c1Cl`, the “hERG current change (%, negative = inhibition) at 10uM” value is listed as 6.13%.
Consider `CC(C)(C)C(=O)Cn1c(=O)n(-c2ccc(F)cc2F)c(=O)c2sccc21`, for which the “hERG current change (%, negative = inhibition) at 10uM” value was 4.28%.
Consider `O=C(Nc1ncn[nH]1)c1ccc(S(=O)(=O)N2CCOCC2)cc1`, for which the “hERG current change (%, negative = inhibition) at 10uM” value is given as -5.88%.
As for `Cc1ccccc1NC(=O)C1CCN(c2cc(-c3ccccc3)nc3ncnn23)CC1`, the “hERG current change (%, negative = inhibition) at 10uM” value is -8.86%.
Under `CCCC(=O)Nc1ccc(C)c(O)c1` stands 4.76%.
For the compound `Cc1nn(C2CCOC(C)(C)C2)c2c1C(c1ccc(OC(C)C)cc1)SCC(=O)N2` (stereo not shown), the “hERG current change (%, negative = inhibition) at 10uM” value was -15.5%.
The same measure for `O=C1c2ccccc2C(=O)N1CCCCN(C(=O)c1cc2ccccc2oc1=O)c1ccc(F)cc1F`: 1.03%; for `O=C(CN1C(=O)c2ccc([N+](=O)[O-])cc2C1=O)NC1CCCCCC1`: 1.09%.
Regarding `CC(=O)c1ccc(NC(=O)c2cc(C)nc3ccccc23)cc1`, the “hERG current change (%, negative = inhibition) at 10uM” value was 16.5%.
Under `CCc1cccc(CC)c1NC(=S)NCc1nc2ccccc2[nH]1` stands 3.09%; under `CC(C)OC(=O)Nc1ccc2c(c1)N(C(=O)CCN(C)C)c1ccccc1CC2.Cl`, -20.8%; under `COc1ccc(-c2[nH]ncc2/C=N/NC(=O)c2ccncc2)c(OC)c1`, 13.8%.
Under `COc1ccc(-c2sc(Nc3ccccc3)n[n+]2-c2ccc(F)cc2)c(C)c1C.[Cl-]` stands -74.5%; under `O=C(NCc1nnc2c3ccccc3c(-c3ccccc3)nn12)c1ccccc1Cl`, -78.9%.
On to `C=CCc1cccc2cc(C(=O)OCC)c(=O)oc12`, for which the “hERG current change (%, negative = inhibition) at 10uM” value was -42.3%.
The same measure for `OCCN(CCCn1c(C(F)(F)F)nc2ccccc21)c1nc(CN2CCCCC2)cs1`: -19%.
